Assay outcomes (PubChem)
TMEM16A inh: TMEM16A chloride channel inhibitors, primary screen, cell-based, HTS. Anoctamin-1 (Mus musculus), Q8BHY3. normalized B-score (activity score, 25-100; higher = stronger inhibition) at 10 µM. 310,000 compounds, 1.2% hits. HEK293 TMEM16A/YFP iodide influx fluorescence, ionomycin;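 active = ratio plate-corrected score three or more library SD toward inhibition, starting fluorescence score within five deviations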;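 note: score derived from kinetic fluorescence span divided by baseline fluorescence per well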
TLR4-MyD88 BLA: inhibitors of TLR4-MyD88 association in cells, primary screen, cell-based, HeLa CL3-4, BLA complementation, FRET ratio; Toll-like receptor 4 (Homo sapiens) + Myeloid differentiation primary response protein …; HeLa CL3-4 TLR4/MyD88 BLA complementation; inhibition, % at 8.4 µM; 200,000 compounds, 0.18% hits; in the data active = inhibition above about 25%;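 note: 0% = vehicle and 100% = reference inhibitor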
NOD2-RIPK2 inh: NOD2-RIPK2 binding disruptors in cells, primary screen, fluorescence, CHO cells, BLA complementation; Receptor-interacting serine/threonine-protein kinase 2 (Homo sapiens), O43353; CCF4 ratio; inhibition, % at 4.98 µM; 360,000 compounds, 0.38% hits; AID 624267, 2012; in the data active = inhibition above about 21%;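 note: 0% = vehicle only and 100% = reference blocker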
TLR9-MyD88 block: inhibitors of TLR9-MyD88 association in cells, primary screen, cell-based, CHO, BLA complementation, fluorescence | CCF4 FRET ratio | Toll-like receptor 9 (Homo sapiens) + Myeloid differentiation primary response protein … | inhibition, % at 4.98 µM | 340,000 compounds, 0.21% hits;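 active = inhibition above the mean over all tested compounds plus 3 SD, cut at about 21% in these data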;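 note: 0% = DMSO only wells and 100% = clavulanate BLA inhibitor control wells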
ANO1 activ: TMEM16A chloride channel activators or potentiators, primary screen, cell-based, HTS. HEK293 TMEM16A/YFP-H148Q/I152L, iodide quench fluorescence; active compounds read low. B-score at 10 µM. 340,000 compounds, 0.3% hits. AID 623877, 2012;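 active = fluorescence-ratio B-score plate-corrected deviation score at least 3 library SD below zero, with starting fluorescence score within 5 deviations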;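 note: channel opened by trigger with iodide after compound preincubation; score built on the fluorescence ratio of max minus min over baseline; more negative score means more quench and so TMEM16A activation or potentiation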
HTR2A ag: mouse Htr2a agonists via beta-arrestin recruitment, primary screen, cell-based, luminescence. AID 624169, 2012. CHO-K1 mHTR2A beta-arrestin complementation; percent of 30 µM serotonin response. 360,000 compounds, 0.66% hits. activation, % at 7.6 µM. 5-hydroxytryptamine receptor 2A (Mus musculus), P35363;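 active = activation above a run cutoff, the mean activation of all tested compounds plus 3 SD, cut at about 14% in these data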;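 note: 0% = plate median of compound wells and 100% = 30 µM serotonin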
OPRM1 ag: OPRM1 agonists via beta-arrestin recruitment, confirmation, counter-screen for mouse HTR2A agonist project, cell-based, luminescence, single concentration; shares compounds with HTR2A ag; AID 624380, 2012; 2,300 compounds, 5.3% hits; U2OS OPRM1 beta-arrestin PathHunter; DMSO 0%, DAMGO 9.3 µM 100%; activation, % at 9.3 µM;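 active = mean activation above the mean of DMSO-only wells plus 3 SD, cut at about 0.5% in these data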
m5-HT2A ag conf: mouse HTR2A agonists, beta-arrestin recruitment, confirmation, cell-based, luminescence, CHO-K1 PathHunter, triplicate; shares compounds with HTR2A ag; DMSO 0%, 30 µM serotonin 100%; activation, % at 7.6 µM; 2,300 compounds, 19% hits; AID 624381, 2012;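 active = mean activation across triplicates above the hit threshold derived in the original primary screen, cut at about 15% in these data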
Starred values were filed as active, the others as inactive; i = inactive; / = no result given. This is a sample that favours compounds with a hit; in the whole collection about 2.4% have one here.

SMILES	TMEM16A inh	TLR4-MyD88 BLA	NOD2-RIPK2 inh	TLR9-MyD88 block	ANO1 activ	HTR2A ag	OPRM1 ag	m5-HT2A ag conf
CCN1C(=O)[C@H]2[C@@H](c3ccc(C)cc3)N[C@]3(CCCN(Cc4cccn4C)C3=O)[C@H]2C1=O	/	/	-11	-2	/	21*	-1	-2
Cc1ccc(-c2ccc(/C=C3\SC(N4CCOCC4)=NC3=O)o2)cc1	i	11	6	-2	i	15*	0	39*
COc1cc2c(cc1OC)-c1cc(Nc3ccccc3C)nc(=O)n1CC2	i	/	-5	-16	i	18*	0	0
O=C(NCCN1CCN(c2ccccc2F)CC1)C1CCCN(S(=O)(=O)c2cnc[nH]2)C1 (configuration not stated)	i	2	-2	-7	-18*	19*	-1	60*
CCC1(CC)C(=O)NC(=S)N=C1N	/	/	-3	5	i	21*	0	1
CSc1nc(NCc2ccco2)c2ccccc2n1	i	0	3	1	i	-5	/	/
Brc1ccc(CN2CCN(c3ccccn3)CC2)s1	i	4	-8	3	i	30*	0	98*
COC(=O)COc1cccc(-n2cnnn2)c1	i	-4	-13	-2	i	4	/	/
CC(C(=O)NCc1ccc(F)cc1)n1ccc2cc(S(=O)(=O)N3CCCC3)ccc21 (configuration not stated)	i	/	1	10	i	15*	0	0
O=C(O)c1cc2c(ccc3ccccc32)oc1=O	i	7	-3	-7	i	4	/	/
Cc1ccc(NC(=O)CN2C(=O)S/C(=C/c3ccc(O)c([N+](=O)[O-])c3)C2=O)cc1C	/	-6	-2	-7	i	-6	/	/
O=C(Cc1ccccc1)NNC1CC(=O)N(c2ccc(Oc3ccccc3)cc2)C1=O (configuration not stated)	i	/	7	4	i	17*	-1	-2
COC(=O)c1ccc(Cn2c(C)c(C(=O)NCc3cccs3)sc2=O)o1	/	/	-2	/	/	-3	/	/
CSc1nnnn1-c1ccc(C(=O)O)cc1	i	6	-10	-2	i	1	/	/
CCOC(=O)C1(C)CCCN1C(=O)c1ccccc1OC (configuration not stated)	/	/	-6	/	/	15*	-1	-4
CCOC(=O)CC(=O)CSCC(=O)Nc1ccc(C)cc1	i	5	-7	5	i	16*	0	1
COc1ccc(/C=C2/SC(=S)N(CC(=O)O)C2=O)cc1OCc1ccc(Cl)cc1	i	/	-3	2	i	-2	/	/
CC(C)(C)C(=O)Nc1cc(C(F)(F)F)ccc1-n1ccnc1	i	-1	-8	-7	i	3	/	/
